The text below walks through data of ChEMBL document CHEMBL3988442, “University of Dundee, Small-Polar-MMV Screening Library” (2021).

Out of some 48,000 compounds screened, about 13,000 (27%) showed an effect of 50% or more. The list shows a part of the results.

In the assay the test system is Wolbachia pipientis. The experiment in a line: Anti-Wolbachia Cell-Based Screen. The class given is functional. Further details: scale not given: in the data most compounds retested in dose-response had high values. To be noted: 5 µM.
As to `CS(=O)(=O)NCC1CCCCN1Cc1ccccc1C#N` (centres undefined), the “Percent Effect” value is recorded as 1.848%.
To `Cc1nnc(-c2cccc(N3CCC(NC4CCSC4)CC3)c2)s1` (centres undefined) belongs -9.983%; to `O=C(c1cnn[nH]1)N(Cc1ccncc1)CC1CCCO1` (centres undefined), -2.849%; to `CC(C)NC(=O)N1CCC2(CC1)CCn1c(C3CC3)cnc12`, 5.233%.
To `Cc1ccsc1C(=O)N1CC(C(=O)NC(C)C)C2(CCOCC2)C1` (centres undefined) belongs 2.071%; to `O=C(CCNC(=O)c1ccoc1)Nc1c(F)cccc1F`, -2.292%; to `Cc1occc1C(=O)N1CCCC1c1ccc(C(=O)N2CCOCC2)s1` (centres undefined), 1.721%.
To `Cc1ccc(C)c(Oc2ccc(CNC(=O)C3CNC(=O)N3)cn2)c1` (centres undefined) belongs -1.964%.
`CC(C)OC(=O)N1CCCC(c2nccn2Cc2ccncc2)C1` (centres undefined): the “Percent Effect” value is -3.54%.
For the molecule `O=C(O)C(F)(F)F.O=C1CCC2(CCCN(C(=O)c3ccccn3)CC2)N1` (centres undefined), the “Percent Effect” value is given as -22.06%.
To `NC(=O)c1csc(C(=O)N2CCCCC2Cn2cccn2)c1` (centres undefined) belongs -5.921%; to `CCS(=O)(=O)NCC(=O)N1CC2(CCCC2)c2c(F)cccc21`, -9.992%; to `COc1ccnc(N2CCCN(C(=O)Cc3ccc(C)s3)CC2)n1`, 128.9%.
To `CC(Cn1cccn1)NC(=O)NCCc1ccc(Cl)s1` (centres undefined) belongs 2.539%; to `Cc1nc(NC(=O)C(C)N2CCN(c3cnccn3)CC2)sc1C` (centres undefined), 1.711%.
With `CC1CCCCN1C(=O)c1cn(-c2ccc(C(F)(F)F)cn2)nn1` (centres undefined), the “Percent Effect” value is -15.67%.
Take `COCc1cncc2c1CCN(C(=O)c1ccsc1)C2`: the “Percent Effect” value is -1.861%.
To `Cc1cc(C)c(C#N)c(NCCSc2nncn2C)n1` belongs 98.82%; to `Cc1nc(NC(=O)CN2CCc3c(nc(C(C)C)n3C)C2)sc1C`, -4.598%; to `O=C(c1cccs1)N1CCC2(CC1)CCN(S(=O)(=O)C1CC1)CC2`, 97.11%.
To `CC(C)CNC(=O)CN(Cc1ccc(F)cc1)S(C)(=O)=O` belongs 96.65%.
On to `Cc1ccccc1CN1CCCN(S(=O)(=O)N(C)C2CCCCC2)CC1`, for which the “Percent Effect” value is on record as -4.096%.
To `CC(C)(C)CC(=O)N[C@@H]1CO[C@H](CNC(=O)c2ccncc2)[C@H]1O` belongs -7.962%.
To `CC(C)NC(=O)N1CCCC2(CC(C(=O)Nc3ccccc3)=NO2)C1` (centres undefined) belongs 111.3%; to `CC(C)S(=O)(=O)Cc1cccc(NC(=O)c2ccc[nH]2)c1`, 19.64%; to `Cc1ccc(C(=O)N2CCC3(CCCN(c4ccc(C)nn4)C3)C2)cn1` (centres undefined), 4.152%.
For `CCCn1ccnc1-c1nccn1CCN(C)C`, the “Percent Effect” value is on record as -8.104%.
To `CC(C)(O)c1cc(CC2(NCc3ccccc3Cl)COC2)no1` belongs -20.02%; to `O=C1NCCCCC1Sc1n[nH]c(=O)n1C1CC1` (centres undefined), -5.028%; to `COCCCSc1ccc(NCc2cscn2)cc1`, -5.261%.
To `N#Cc1ncn(CC(=O)Nc2cc(Cl)ccc2F)n1` belongs -2.838%.
To `CNC(=O)[C@@H](c1ccccc1OC)N1CCC[C@H]1C(=O)NCCN(C)C.Cl.Cl` belongs -2.091%; to `COc1ccc(-c2cc(N)on2)cc1`, 77.55%; to `CCn1ccc2ccnc(CC3CN(C(=O)c4ccc(F)cc4)C3)c21`, 128.6%.
For the molecule `CN(Cc1cccc(O)c1)C(=O)c1ccc(CCC(C)(C)O)cc1`, the “Percent Effect” value was -13.77%.
Turning to `CC(C)Cc1cc(C(=O)NC(C)(C)CN2CCCCCC2)on1`, the “Percent Effect” value is recorded as 2.202%.
To `CCN(Cc1nc(Cc2ccccc2)no1)C1CC1` belongs 93.91%; to `CN(C(=O)Nc1ccncc1)C1CCN(c2ccc(Cl)cc2)CC1`, 99.54%; to `CSCC[C@@H](CO)NC(=O)c1ccc2nc(NS(C)(=O)=O)sc2c1`, 89.36%.
To `Cc1noc(C)c1CCC(=O)N1CCN(CCn2cccn2)CC1` belongs -16.11%; to `CCc1c(C(=O)N2CCCN(C(C)=O)CC2)cnn1C(C)(C)C`, 7.313%.
To `Cc1cccc(NC(=O)N2CCN(Cc3nnc(C(C)C)o3)CC2)c1` belongs -19.75%.
Consider `FCCOc1cccc(NCc2c[nH]nc2-c2cccnc2)c1`, for which the “Percent Effect” value was -17.01%.
As to `CN(Cc1ccc(O)cc1)C(=O)NCc1nnc2n1CCCCC2`, the “Percent Effect” value worked out at 89.08%.
For the molecule `c1cc(C2CCN(c3cnccn3)CC2)ccn1`, the “Percent Effect” value is on record as 108.9%.
As for `Fc1cccc(-n2cccn2)c1NCc1nnc(C2CC2)o1`, the “Percent Effect” value is on record as -10.01%.
To `Cc1ocnc1C(=O)N1CCC2(CC1)c1nc[nH]c1CCN2CC(C)C` belongs 6.768%.
To `CCc1cc(N2CCC(N[C@@H]3CS(=O)(=O)C[C@H]3O)CC2)nc(N(C)C)n1` belongs -8.378%.
With `CC(C)C(=O)NC1CCCN(C(=O)c2cc3ccccc3cc2O)C1` (centres undefined), the “Percent Effect” value is 101.9%.
To `O=C(NCCO)C1(Cc2cc(-c3ccc(F)cc3F)no2)CCOCC1` belongs -8.546%; to `Cc1nn(C)cc1CN1CCc2nc3sccc3c(=O)n2CC1`, 108%.
With `CCN(CC)CCSc1ncnc2[nH]ncc12`, the “Percent Effect” value is -13.76%.
To `Cc1cc(N2CCN(c3ccc(=O)[nH]n3)CC2)nc(-c2ccncc2)n1` belongs 110.1%.
To `Cc1ncsc1CCN(C)C(=O)C(c1cccnc1)N1CCOCC1` (centres undefined) belongs 2.321%; to `CC(C)OCc1cccc(NC(=O)N2CCCC(CCC(N)=O)C2)c1` (centres undefined), -9.131%.
To `CCCN1CCc2[nH]cnc2C12CCN(C(=O)Cn1ccnc1C)CC2` belongs -4.185%.
`CCCn1nccc1NC(=O)c1ccc(Cl)c(N2CCNC2=O)c1`: the “Percent Effect” value was -10.44%.
Turning to `CN(CC(=O)NCc1cc2ccccc2o1)S(C)(=O)=O`, the “Percent Effect” value came to 6.61%.
To `Cc1ccc2cccc(S(=O)(=O)N(C)CC3CCN(C)CC3)c2n1` belongs 117.6%; to `CN(Cc1cnn(C)c1)C(=O)c1cc2ccccc2c(=O)[nH]1`, -10.85%; to `CCc1nnc(Nc2cc(C)nc(C3CCN(c4ccncn4)C3)n2)s1` (centres undefined), 171.2%.
To `Cc1nc(C2CCCN(C(=O)CN3CCCC3=O)C2)sc1C` (centres undefined) belongs -7.822%; to `Cc1nc(CN2CCCC(NCc3cnn(C)c3)C2)no1` (centres undefined), 104.5%; to `CN(C)c1ccc(CNC2=NCCCN2)cc1.I`, 13.13%.
To `CCC(=O)N(CC)C(c1cccnc1)c1ccc2c(c1)CCO2` (centres undefined) belongs -9.514%; to `O=C(NCCNc1ncccn1)N1CCN(Cc2cccnc2)CC1`, -0.1396%.
Consider `COCCC(=O)N1CCCCC1c1ccc(F)cc1` (centres undefined), for which the “Percent Effect” value stood at -2.369%.
As to `O=C(CNCC1CCCN1c1cccnn1)NCCc1cccs1` (centres undefined), the “Percent Effect” value is 4.052%.
For the molecule `CCC1CN(Cc2nc(C(C)C)no2)CCC(=O)N1Cc1ccccc1` (centres undefined), the “Percent Effect” value is 11.67%.
